PubChem BioAssay AID2685 (National Center for Advancing Translational Sciences (NCATS), 2010)
Hit rate of the full screen: of about 320,000 compounds, about 2,100 (0.66%) were called active. Not shown: some 53% with an inconclusive outcome. Calls follow the shape of the dose curve; as a rule, active = well fitted inhibition curve with a large enough effect in the signal ratio, with a control signal flat (not every such curve was filed as active); inconclusive = small, poorly fitted or top-dose-only effect, or effect the other way, or a change in a side signal; inactive = flat fitted curve, though single readings scatter; the % refers to the signal ratio. For the sample, actives were picked, then their nearest neighbours and some compounds at random.

test: qHTS Assay for Lipid Storage Modulators in Drosophila S3 Cells; settings: BODIPY lipid droplet fluorescence, 18-24 h, cells fed with added oleic acid; cell number change: measured here: cell count max response; series mostly up to 46.1 µM; lipid storage change, negative = inhibition: at the top concentration;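 as to cell number change: cells counted by Cell Tracker Red CMTPX staining in the red channel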; as to lipid storage change, negative = inhibition: % is scaled to controls: 0 for no effect and ±100 for the full control effect
Procedure, shortened: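 Laser-scanning cytometry quantifies lipid droplet accumulation (500–530 nm total intensity; droplet/cell object ratio) in oleic acid-fed (400 uM added) Drosophila S3 cells treated with a concentration series. 20 uM Triacsin C defined 100% inhibition.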
Potency is read from the fitted curve at half-maximal effect.

| Compound | lipid storage change, negative = inhibition | cell number change [%] | outcome | Potency |
| --- | --- | --- | --- | --- |
| COC(=O)CNC(=O)COc1ccccc1 | – | 0.31 | – | 25.9 µM (active) |
| Cc1cc(C)n(-c2ccc(C(=O)NCc3ccc4c(c3)OCO4)cc2)n1 | 22% (inactive) | -26 | – | – |
| CC(C)(C)NCC(O)COc1c(F)cc(Br)cc1F (stereo not given) | – | -21.9 | – | 29.1 µM (active) |
| COc1cccc(C2CC(c3cccs3)=NN2C(=O)CSc2nc3ccccc3o2)c1OC (stereo not given) | -2.37% (inactive) | 8.7 | – | – |
| COc1ccc(CC(=O)Nc2nc(-c3ccc(OC)c(OC)c3)cs2)cc1OC | -0.677% (inactive) | -7.98 | – | – |
| COC(=O)c1cc2c(=O)c3ccccc3oc2nc1C | -1.05% (inactive) | 21.3 | – | – |
| CC(=O)C(=Cc1ccc(O)cc1)C(C)=O | – | -7.54 | inactive | – |
| CCC1=NN2C(=N)/C(=C/c3ccc(OS(=O)(=O)c4ccc(C)cc4)c(OC)c3)C(=O)N=C2S1 | 3.12% (inactive) | 5 | – | – |
| O=C(Nc1nc2ccccc2[nH]1)c1cccc([N+](=O)[O-])c1 | 5.31% (inactive) | -8.28 | – | – |
| O=C(CN1CCN(Cc2ccccc2Cl)CC1)N/N=C/C=C\c1ccccc1[N+](=O)[O-] | 15.4% (inactive) | 0.435 | – | – |
| Cc1ccsc1C(=O)NCCc1nnc2ccccn12 | -1.6% (inactive) | 18.3 | – | – |
| COC(=O)c1ccc(CSc2nc3ccc(S(=O)(=O)N4CCOCC4)cc3[nH]2)cc1 | -10.3% (inactive) | 1.16 | – | – |
| Cc1cc(NC(=O)COC(=O)CSc2nc3cc(Cl)ccc3n2Cc2ccccc2)no1 | 10.6% (inactive) | -15.1 | – | – |
| O=C(CSc1nc2ccccc2[nH]1)N1c2ccccc2Sc2ccccc21 | – | -14 | – | 16.4 µM (active) |
| O=C(COC(=O)CCc1c[nH]c2ccccc12)Nc1ccc([N+](=O)[O-])cc1 | -0.164% (inactive) | -0.284 | – | – |
| Cc1cc(SCC(=O)Nc2ncc(Cl)cc2Cl)nc2ccccc12 | – | 19.1 | inactive | – |
| O=c1[nH]ncc(N2CCN(Cc3ccccc3)CC2)c1Cl | 13.6% (inactive) | 12.7 | – | – |
| COc1cc(NC(=S)N(C)CCC#N)c(OC)cc1Cl | 6.78% (inactive) | -2.16 | – | – |
| CC(C)N(C)CCOC(=O)c1ccc2c(c1)OCCO2 | 4.51% (inactive) | -0.0823 | – | – |
| CC(C)(C)C(=O)N1CCN(c2ccc(NC(=O)c3ccc4c(c3)OCCO4)cc2)CC1 | – | -3.48 | – | 16.4 µM (active) |
| Cc1ccc(-c2nnn(CCC(=O)N3CCCCC3C)n2)cc1 (stereo not given) | 5.42% (inactive) | 10.5 | – | – |
| O=C(N/N=C/c1ccccc1)c1ccc(NC(=O)c2ccc(F)cc2)cc1 | – | 8.73 | inactive | – |
| O=C(NCCCn1ccnc1)c1ccc2ccccc2c1 | 20% (inactive) | – | – | – |
| CCCNC(=O)C1CCN(S(=O)(=O)c2ccc3nc4c(c(C(=O)O)c3c2)CCCCC4)CC1 | 18.1% (inactive) | 4.41 | – | – |
| S=C1NCN(C2CCCCC2)CN1Cc1ccccc1 | 5.67% (inactive) | 2.76 | – | – |
| COc1ccc(N2C(=O)C3CCCN3C2=O)cc1 (stereo not given) | – | 13.7 | – | 18.4 µM (active) |

| Compound | lipid storage change, negative = inhibition | cell number change [%] | outcome | Potency |
| --- | --- | --- | --- | --- |
| CCOC(=O)N1CCN(S(=O)(=O)c2ccc3c(c2)SC(C)C(=O)N3)CC1 (stereo not given) | -9.6% (inactive) | -22.8 | – | – |
| CC(=O)c1cccc(NC(=O)COC(=O)c2ccc(S(C)(=O)=O)c([N+](=O)[O-])c2)c1 | -16.9% (inactive) | -10.3 | – | – |
| Cc1cc2c(cc1S(=O)(=O)N(C)c1ccccc1)n(C)c(=O)n2C | -21.6% (inactive) | 9.55 | – | – |
| CC1CC(C)CN(CCCNC(=O)C2CCCN(c3nnc(N4CCCC4=O)s3)C2)C1 (stereo not given) | -2.92% (inactive) | 2.76 | – | – |
| CC1(C)c2ssc(=S)c2-c2ccccc2N1C(=O)c1ccco1 | – | 1.38 | – | 8.2 µM (active) |
| CCOC(=O)c1[nH]c(C)c(C(=O)NCCCN2CCOCC2)c1C | 10.9% (inactive) | 18.3 | – | – |
| CC1CN(C(=O)c2ccccc2OCc2ccc(Cl)cc2Cl)CC(C)O1 (stereo not given) | – | -15 | – | 0.651 µM (active) |
| Cc1ccc(N(C(=O)CCCC(=O)Nc2ccccn2)C(C(=O)NC2CCCC2)c2ccc(O)cc2)cc1C (stereo not given) | – | -6.35 | inactive | – |
| CCCCn1nnnc1SCC(=O)NCc1ccco1 | – | 0.128 | – | 23.1 µM (active) |
| CC(=O)Nc1ccc(S(=O)(=O)N(C)CC(=O)OCC(=O)N2CCCCCC2)cc1 | -14.5% (inactive) | -4.09 | – | – |
| COc1ccc(CCC(=O)Nc2cccc(S(=O)(=O)N(C)C)c2)cc1OC | -18.4% (inactive) | 15.7 | – | – |
| O=C(Nc1ccccc1)c1ccc(CN2CCc3ccccc3C2)cc1 | -0.669% (inactive) | 7.26 | – | – |
| O=C(Cc1c(F)cccc1Cl)NCCCn1ccnc1 | -0.0337% (inactive) | -2.56 | – | – |
| O=C(Nc1ccc(Cl)cc1N1CCOCC1)C1CC1 | -18.3% (inactive) | -0.587 | – | – |
| Cc1cc(C)cc(OC(=O)COc2ccccc2C)c1 | 0.642% (inactive) | 16.2 | – | – |
| Nc1c(C(=O)NCCc2ccccc2)nnn1Cc1ccc(Cl)cc1 | – | -16.5 | inactive | – |
| C=CCn1c(SCc2nc3sc(C(=O)O)c(C)c3c(=O)[nH]2)nnc1-c1ccccc1 | – | -15.1 | inactive | – |
| Cn1nc([N+](=O)[O-])nc1Sc1ccc(Cl)cc1 | -10.4% (inactive) | 9.49 | – | – |
| COc1ccc(C(O)(C(=O)NNc2ccc(C)cc2)c2cccs2)cc1 (stereo not given) | – | 10.5 | – | 32.6 µM (active) |
| O=C(NCCN1C(=O)S/C(=C\c2ccc(Cl)cc2Cl)C1=O)C1=COCCO1 | – | – | – | 20.6 µM (active) |
| Cc1occc1C(=O)N/N=C/c1sc(N2CCOCC2)nc1-c1ccccc1 | -6.96% (inactive) | -21.3 | – | – |
| Cc1ccc(/C=C2/SC(=S)N(CCC(=O)N3CCN(C)CC3)C2=O)cc1 | -5.28% (inactive) | 1.31 | – | – |
| CCCCCN=CC1=C(O)CC(c2ccccc2)CC1=O (stereo not given) | – | -15.5 | inactive | – |
| O=C(NCc1cccnc1)Nc1cccc([N+](=O)[O-])c1 | – | 6.23 | inactive | – |
| O=C1NCCn2ccc(=O)cc21 | 3.98% (inactive) | 4.17 | – | – |
